According to the supplement of paper PMC4100887:
± gives the standard deviation of the averaged measurements.

system: K562; experiment: relative cell viability (ATPlite) vs untreated control, with imatinib (fraction); higher = less toxic; details: 1 µM; 72 h; imatinib 0.125 µM

| SMILES | relative cell viability |
| --- | --- |
| N#CCCc1ccc2c(c1)-c1[nH]c3ccc([N+](=O)[O-])cc3c1CC(=O)N2 [Alsterpaullone, 2-Cyanoethyl] | 0.153 ± 0.036 |
| c1ccc(-c2n[nH]c3c2oc2ccccc23)cc1 | 0.732 ± 0.04 |
| COc1cc2ncc(-c3ccccc3)nc2cc1OC | 0.76 ± 0.045 |
| CS(=O)(=O)c1ccc(-c2nc(-c3ccc(F)cc3)c(-c3ccncc3)[nH]2)cc1 | 0.703 ± 0.043 |
| O=C1C(Cl)=C(N2C(=O)CCC2=O)C(=O)c2ccccc21 [MEK Inhibitor II] | 0.653 ± 0.071 |
| CC(C)(C)c1nc2c3cc[nH]c(=O)c3c3cc(F)ccc3c2[nH]1 [JAK Inhibitor I] | 0.72 ± 0.035 |
| COc1ccc(-c2cnc3c(-c4ccsc4)cnn3c2)cc1 [VEGF Receptor 2 Kinase Inhibitor IV] | 0.726 ± 0.067 |
| Nc1ncnc2c1c(I)cn2[C@@H]1O[C@H](CO)[C@@H](O)[C@H]1O [5-Iodotubercidin] | 0.702 ± 0.065 |
| O=C(Nc1ccncc1)Nc1c(Cl)cc(Cl)cc1Cl [Rho Kinase Inhibitor II] | 0.743 ± 0.03 |
| Cn1nc2c3c(cccc31)C(=O)c1ccccc1-2 [JNK Inhibitor, Negative Control] | 0.733 ± 0.038 |
| NC(=O)Nc1cc(-c2ccccc2)sc1C(N)=O [IKK-2 Inhibitor XI] | 0.802 ± 0.037 |
| OCC(O)CCO/N=C1\C(c2c(O)[nH]c3ccccc23)=Nc2ccccc21 (configuration not stated) [Indirubin Derivative E804] | 0.644 ± 0.071 |
| Cn1sc(=O)n(Cc2ccccc2)c1=O [GSK-3b Inhibitor I] | 0.704 ± 0.031 |
| Nc1nc(Nc2ccc(S(N)(=O)=O)cc2)nn1C(=S)Nc1c(F)cccc1F [Cdk1/2 Inhibitor III] | 0.0471 ± 0.0048 |
| O=c1cc(N2CCNCC2)oc2c(-c3ccccc3)cccc12 | 0.76 ± 0.034 |
| CCCCc1c(-c2ccc(O)cc2)[nH]c2nccnc12 [Aloisine A, RP107] | 0.77 ± 0.032 |

| SMILES | relative cell viability |
| --- | --- |
| Brc1c(Br)c(Br)c2n[nH]nc2c1Br [Casein Kinase II Inhibitor I] | 0.833 ± 0.03 |
| CCCOc1ccc(/C=C2/SC(=O)NC2=O)cc1 [PIM1/2 Kinase Inhibitor VI] | 0.802 ± 0.029 |
| CCC(=O)Nc1ccc2ncnc(Nc3cccc(Br)c3)c2c1 | 0.743 ± 0.05 |
| O=C(c1cc2cc(O)ccc2[nH]1)c1cc2cc(O)ccc2[nH]1 [Flt-3 Inhibitor II] | 0.418 ± 0.035 |
| CN[C@@H]1C[C@H]2O[C@@](C)([C@@H]1OC)n1c3ccccc3c3c4c(c5c6ccccc6n2c5c31)C(=O)N[C@H]4O | 0.14 ± 0.026 |
| Cc1cc(C=C2C(=O)C=CC2=O)cc(C)c1O | 0.595 ± 0.12 |
| O=C(O)c1ccc2c3c1cccc3c(=O)n1c3ccccc3nc21 | 0.811 ± 0.088 |
| COc1ccc2c(c1)c(C1=C(c3c[nH]c4ccccc34)C(=O)NC1=O)cn2CCCN(C)C | 0.755 ± 0.051 |
| CNc1cc2c(Nc3cccc(Br)c3)ncnc2cn1 | 0.807 ± 0.023 |
| Cc1cc2ncc(-c3ccccc3)nc2cc1C | 0.719 ± 0.05 |
| Cc1ccc(S(=O)(=O)/C=C/C#N)cc1 | 0.697 ± 0.14 |
| CCCCCCOC(=O)[C@]1(O)C[C@@H]2O[C@@]1(C)n1c3ccccc3c3c4c(c5c6ccccc6n2c5c31)C(=O)NC4 | 0.764 ± 0.02 |
| CCN(CC)CCNC(=O)c1c(C)[nH]c(/C=C2\C(=O)Nc3ccc(Cl)cc32)c1C | 0.799 ± 0.052 |
| COc1ccc(OC)c2c(=S)c3ccccc3[nH]c12 | 0.795 ± 0.041 |
| O=C1Nc2ccc(Br)cc2/C1=C/c1cc2c([nH]1)CCCC2 [VEGF Receptor 2 Kinase Inhibitor II] | 0.782 ± 0.054 |
| O=C(O)C=Cc1cc(Br)c(Br)c(Br)c1Br [Casein Kinase II Inhibitor III, TBCA] | 0.836 ± 0.044 |
